# The full list was thinned out, with hits kept by preference.
# Sm TGR block: qHTS Assay for the Inhibitors of Schistosoma Mansoni Peroxiredoxins | purified TGR, DTNB reduction, TNB absorbance 405 nm | 360,000 tested, 3% active | Potency, µM (doses to about 114 µM), most hits filed as inhibitors; note: nearly all actives have a fitted effect of over 60% in size
#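 TGR 20 nM + NADPH 100 uM (dispensed conc.), cpd preinc 15 min RT; start with NADPH (500 uM addition) then DTNB (15 mM addition). Kinetic TNB absorbance, 405 nm filter. Four-parameter Hill fit across titration.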
# TbPYK inhibitor: qHTS of Trypanosoma Brucei Inhibitors; pyruvate kinase (Trypanosoma brucei), Q57TT1; TbPYK enzyme, Kinase-Glo Plus ATP luminescence, 45 min; Potency, µM (doses to about 76.8 µM), hits mostly inhibitors; 410,000 tested, 0.12% active; AID 624173, 2012; note: nearly all actives have a fitted effect of over 50% in size
#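 In this concentration-response screen, enzyme-free wells defined baseline while DMSO plates tracked drift. Each reaction combined TbPYK, substrate, compound and 130 uM ADP for 45 min at room temperature. Kinase-Glo Plus luminescence gave the signal.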
# FBPA Giardia inh: qHTS Assay for Inhibitors of Fructose-1,6-bisphosphate Aldolase from Giardia Lamblia; purified Giardia FBPA; Potency, µM (doses to about 59.6 µM), actives largely listed as inhibitors; 290,000 tested, 0.71% active; AID 2451, 2010; note: nearly all actives have a fitted effect of over 55% in size
#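 Giardia FBPA (40 nM reagent) was preincubated 10 min at RT with compound (up to 57.5 uM final), then substrate plus GAPDH/TPI/NAD/arsenate coupling system with diaphorase/resazurin was added; resorufin fluorescence (525/598 nm) was read after 20 min.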
# CHX counter: Cycloheximide Counterscreen for Small Molecule Inhibitors of Shiga Toxin. cell reporter, cycloheximide protein synthesis inhibition counterscreen. max response, %. 300,000 tested, 12% active. AID 2314, 2010; in the data active = max response mostly above about 13%, no sharp cut-off; inactive = mostly below about 14%; note: read at 38.3 µM for the half of the compounds with a filed dose
# Shiga toxin inh: A qHTS for Small Molecule Inhibitors of Shiga Toxin; Vero cells, Shiga toxin protein synthesis inhibition reporter; inhibition, % at 38.7 µM; 290,000 tested, 9.2% active; AID 2315, 2010; in the data active = inhibition mostly above about 28%, no sharp cut-off; inactive = mostly below about 43%
# LmPK inhibitor: qHTS Assay for Inhibitors of Leishmania Mexicana Pyruvate Kinase (LmPK); purified LmPK, Kinase-Glo ATP luminescence, 1 h; 290,000 tested, 0.37% active; Potency, µM (series often up to 57.5 µM), hits mostly inhibitors; Q27686
# Target sequence (Q27686 whole entry, looked up): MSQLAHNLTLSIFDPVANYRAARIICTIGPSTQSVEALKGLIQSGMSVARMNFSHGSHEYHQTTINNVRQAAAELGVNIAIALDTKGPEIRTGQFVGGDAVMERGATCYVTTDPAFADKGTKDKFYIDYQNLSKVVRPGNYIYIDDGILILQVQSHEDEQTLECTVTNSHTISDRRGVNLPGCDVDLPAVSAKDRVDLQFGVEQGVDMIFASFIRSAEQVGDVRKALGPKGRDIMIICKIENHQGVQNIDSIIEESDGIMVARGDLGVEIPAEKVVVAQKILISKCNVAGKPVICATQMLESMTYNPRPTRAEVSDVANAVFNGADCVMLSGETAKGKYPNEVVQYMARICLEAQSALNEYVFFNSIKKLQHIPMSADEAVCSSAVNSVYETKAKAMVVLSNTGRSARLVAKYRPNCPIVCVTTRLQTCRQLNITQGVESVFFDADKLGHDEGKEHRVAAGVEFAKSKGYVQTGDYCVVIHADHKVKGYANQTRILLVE
#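 Pyruvate kinase activity monitored as ATP production (luciferase luminescence). Conditions: 0.1 nM enzyme, 0.5 mM PEP, 0.1 mM ADP, 1 h, RT; normalized against uninhibited and no-enzyme wells.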
# Numbers stand for hits; i = inactive; ? = inconclusive; nt = no result shown; + = active, no number; [ ] = another dose, or the depositor's remark. Unless noted, calls come from the whole dose curve; as a rule, active = well fitted curve in the direction sought with a large enough effect; inconclusive = small, poorly fitted or top-dose-only effect, or another doubt; inactive = no such curve, though single readings can be large; an effect the other way counts as inactive or inconclusive.
SMILES,Sm TGR block,TbPYK inhibitor,FBPA Giardia inh,CHX counter,Shiga toxin inh,LmPK inhibitor
Cc1ccc(/C=C2\CCC(C3CCCC3)C2=O)cc1 (stereo not drawn),i,i,i,56,61,i
Cc1ccc(NC(=O)C2CCN(S(=O)(=O)c3cc([N+](=O)[O-])ccc3Cl)CC2)nc1,nt,i,nt,nt,nt,nt
CC(=O)c1ccc(N2CCN(C(=O)c3cc4c(s3)-c3ccccc3OC4)CC2)cc1,i,i,nt,nt,nt,nt
CC(C1CC2CCC1C2)n1c(-c2ccco2)n[nH]c1=S (stereo not drawn),i,?,i,i,i,13µM
O=C(Nc1ccccc1)N1CCCC(c2nc(-c3cccs3)no2)C1 (stereo not drawn),i,i,i,19,80,i
O=S(=O)(Nc1nc2ccccc2nc1NCc1ccco1)c1ccc(Cl)cc1,i,i,i,i,i,i
CCOC(=O)c1oc2ccc(CNCCO)c(Cl)c2c1C,i,i,i,40,82,i
O=C(NCc1ccc(F)cc1)c1c(O)nc2ccccn2c1=O,i,i,nt,nt,nt,nt
O=c1c2ccccc2c(C=Nc2cccc(S(=O)(=O)NCc3ccco3)c2)c(O)n1-c1ccc(Cl)cn1,i,i,i,44,51,i
CSc1nnc(Nc2ccccc2C)s1,i,i,i,16,i,i
O=C(NNC(=O)C1CC=CCC1)c1ccccc1Cl (stereo not drawn),i,i,i,20,i,i
COc1ccc(NC(=O)Cc2ccc(Cl)c(Cl)c2)cn1,i,i,i,i,i,i
O=C(O)Cn1c(-c2ccccn2)nc2ccccc21,i,i,i,32,46,i
O=C(CCc1nnc(CCCc2ccccc2)o1)NCCc1ccccc1,i,i,i,22,43,i
CN=C(Nc1ccc(Cl)cc1)c1ccc(C(F)(F)F)cc1,i,i,i,15,i,i
Cc1ccc(COc2ccc(-c3nnco3)cc2)cc1,i,i,i,40,67,i
Cn1nnnc1SC1CC(=O)N(c2ccccc2)C1=O (stereo not drawn),1.6µM,i,i,i,i,i
Nc1nn(-c2ccccc2)c(N)c1N=Nc1ccc2c(c1)OCO2,i,i,i,44,+,i
CC(=O)Nc1nc(C)c(-c2csc(Nc3cccc(C(C)=O)c3)n2)s1,i,i,i,i,i,i
COc1cccc(NC(=O)C(=O)NCCc2ccc(F)cc2)c1,i,i,i,41,91,i
COc1cccc(NC(=O)c2ccc(-c3ccc([N+](=O)[O-])cc3)o2)c1,25µM,i,i,18,70,i
Cc1ccc(C(=O)/C=C/c2ccc(-c3ccccc3[N+](=O)[O-])o2)cc1,i,i,?,i,i,i
COC(=O)c1ccc(/C(O)=C(\C#N)c2nc3ccccc3s2)cc1,i,i,i,i,i,i
C[C@@H]1CN2[C@H](c3ccc(Br)cc3)[C@H](C)CC[C@H]2C(=O)O1,nt,nt,i[12.9 µM],nt,nt,nt
CC(=O)Oc1ccc(N2C(=O)C3C(C2=O)C(C(=O)c2ccc(Cl)cc2)N2CCCC32)cc1 (stereo not drawn),20µM,i,i,28.7,i,i
SMILES,Sm TGR block,TbPYK inhibitor,FBPA Giardia inh,CHX counter,Shiga toxin inh,LmPK inhibitor
O=C(Nc1ccccc1)c1ccc(S(=O)(=O)NCc2ccco2)cc1,?,i,i,i,i,i
CC(=O)CSc1nnc(-c2ccc3c(c2)OCO3)o1,i,i,i,20,36,?
Cc1cc(-c2n[nH]c(=S)n2-c2ccccc2)nn1C,i,i,?,i,i,i
COc1cc(C(=O)O/N=C2/C=CC(=O)C(C)=C2C)cc(OC)c1OC,i,i,3.97µM,i,i,i
C=CCn1c(SCC(=O)NCCOC)nc2scc(-c3ccco3)c2c1=O,18µM,i,i,i,i,i
CC(=O)c1ccc(NC(=O)C2(c3ccccc3)CCOCC2)cc1,i,i,i,37,112,i
Cc1ccc(NC(=O)COC(=O)c2cc(Cl)cc(Cl)c2)c(Br)c1,i,i,i,i,i,i
Cc1nc2sc(C(c3ccccc3)N3CC(C)OC(C)C3)c(O)n2n1 (stereo not drawn),i,i,i,i,i,i
CCOC(=O)c1sc(NC(=O)Nc2ccc(Cl)cc2)cc1C,i,i,i,46.4,67.2,i
CC(C)OCCCNC1=C(Cl)C(=O)c2ccccc2C1=O,i,i,i,49.2,66.1,i
Cc1ccc(N(C)C(CNS(=O)(=O)c2ccccc2)c2ccccc2)cc1 (stereo not drawn),i,i,nt,nt,nt,nt
COc1cc(/C=N/Nc2nc3ccccc3[nH]c2=O)ccc1O,i,i,i,i,17,i
Nc1nn(-c2ccccc2)c(N)c1N=Nc1cccc(F)c1,i,i,i,62,88,i
O=C(C1CC(c2ccc(F)cc2)=NO1)N1CCCCC1 (stereo not drawn),i,i,i,26,61,i
O=C(NCc1ccc(F)cc1)c1cc(-c2ccco2)on1,i,i,i,19.5,i,i
COc1cc(NC(=O)CSc2nnc(NC(C)C)s2)cc(OC)c1OC,i,i,i,i,i,i
Cc1nc(-c2ccc(C)c(N3CCN(C(=O)Nc4cccc(Cl)c4C)CC3)c2)no1,i,i,nt,nt,nt,nt
COc1ccc(NC(=O)CSc2ccc3nc(-c4ccccc4)cn3n2)c(OC)c1,i,i,nt,nt,nt,nt
Cc1nn(Cc2c(Cl)cccc2Cl)c(Cl)c1/C=N/NC(=O)c1cccnc1,i,i,i,16,41,i
Cc1cc(C)c(NC(=O)CSc2n[nH]c(-c3ccccc3Cl)n2)c(C)c1,i,i,nt,nt,nt,nt
CC[C@]1(O)C[C@@H]2CN(CCc3c([nH]c4ccccc34)[C@](C(=O)OC)(c3cc4c(cc3OC)N(C=O)[C@H]3[C@@](O)(C(=O)OC)[C@H](C(=O)OC)[C@@]5(CC)C=CCN6CC[C@]43[C@H]65)C2)C1,nt,nt,i,nt,nt,nt
CCCOc1ccc(C(=O)Nc2cccc(NC(=O)c3cccc(Cl)c3)c2)cc1,i,i,nt,nt,nt,nt
CCc1cc(C(=O)NNC(=S)Nc2cccc(C)c2)cs1,i,i,i,28,66,i
COCCCN1C(=O)C(CC(=O)NCc2ccco2)CC(C(=O)N(C(C)C)C(C)C)=C1C (stereo not drawn),nt,i,nt,nt,nt,nt
CCN(CC)C(=O)c1cccc(NC(=O)c2ccccc2OCc2c(C)noc2C)c1,i,i,nt,nt,nt,nt
SMILES,Sm TGR block,TbPYK inhibitor,FBPA Giardia inh,CHX counter,Shiga toxin inh,LmPK inhibitor
COc1cc(C2CC(=O)Nc3cc4c(cc32)OCCO4)cc(OC)c1O (stereo not drawn),i,i,nt,nt,nt,nt
COC(=O)CS(=O)(=O)c1nnc([C@H](Cc2ccccc2)NC(=O)OC(C)(C)C)o1,1.4µM,i,i,i,i,i
CC(C)C[C@H]1COc2cccc(N3CCC[C@H]3CO)c2S(=O)(=O)N1,nt,i,nt,nt,nt,nt
C[C@H]1C=C(C(=O)O)O[C@@H](OCc2ccc(CO)cc2)C1,nt,i,nt,nt,nt,nt
CSc1cccc(NC(=O)/C=C/c2ccccc2)c1,i,i,i,35.6,71.4,i
O=C(CN1C(=O)CCSc2ccc(S(=O)(=O)N3CCCC3)cc21)Nc1cccc(F)c1,i,i,nt,nt,nt,nt
COc1ccc(Cl)cc1NC(=S)N1CCC(c2ccc(C)cc2)C1 (stereo not drawn),i,i,i,i,i,i
O=C(NCCc1cccs1)c1ccc(Cl)cc1,i,i,i,20,35,i
S=c1[nH]nc(C2CC2c2ccc(Cl)cc2)n1-c1ccc(Cl)cc1 (stereo not drawn),i,?,i,i,i,i
